Measurements taken from PubChem BioAssay AID588849 (Broad Institute, 2011).
Results with a measured potency or affinity are listed apart. Active and inactive are the calls of the source. How the calls were made is not given here.

target: CAAX prenyl protease 2 (Homo sapiens) (UniProt Q9Y256); assay: inhibition of Ras-converting CAAX protease Rce1 – biochemical, yeast membranes, quenched-peptide fluorescence, cherry-pick, dose response (AID 588849); settings: yeast membrane fractions expressing human Rce1, quenched-peptide fluorescence, 4 h; series mostly up to 10 µM
Sequence (Q9Y256 whole entry, looked up): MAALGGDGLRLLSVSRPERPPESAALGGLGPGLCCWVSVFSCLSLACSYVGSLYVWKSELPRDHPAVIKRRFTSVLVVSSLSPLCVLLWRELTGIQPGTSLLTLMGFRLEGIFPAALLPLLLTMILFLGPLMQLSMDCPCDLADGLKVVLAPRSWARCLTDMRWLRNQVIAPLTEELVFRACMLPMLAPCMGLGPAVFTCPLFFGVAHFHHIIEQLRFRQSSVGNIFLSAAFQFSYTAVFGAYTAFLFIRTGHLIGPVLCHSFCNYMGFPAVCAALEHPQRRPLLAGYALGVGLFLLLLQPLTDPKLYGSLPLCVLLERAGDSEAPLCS

outcome, inactive:
CCCCNC(=S)N=Nc1c(O)n(Cc2ccccc2)c2ccccc12
COC(C[C@@H]1O[C@@H]1C(=O)[C@@H](C)OCc1ccccc1)OC
COc1ccc(CC(=O)OCC(=O)Nc2ccc(Br)cc2)cc1
COc1ccc(OC)c(/C=N/NC(=O)Cn2ccnc2C)c1
CCCCNC(=S)NNC(=O)CCn1cc(C)cn1
CC(C)C(=O)Nc1cccc(NC(=S)NC(=O)C(c2ccccc2)c2ccccc2)c1
Cc1cc(OCC(=O)N2CCC(C(=O)O)CC2)c2c(C)cc(=O)oc2c1
CSc1ccc(C(=O)C2CCCN(C(=O)c3cccnc3SC)C2)cc1 (centres undefined)
O=C(NC1CC1)c1ccc2c(c1)N(Cc1ccccc1)CCS2
Cc1ccc(-c2cc(-c3ccccc3)c(C#N)c(Br)n2)cc1
Cc1ccc2c(C)c(C(=O)N(Cc3ccc(F)cc3)C3CCS(=O)(=O)C3)oc2c1 (centres undefined)
O=C(Nc1ccc(N2CCOCC2)c(Cl)c1)c1cc2ccccc2o1
O=C(Nc1ccc(F)cc1)Oc1ccccc1N1CCOCC1
CCOC(=O)c1c(NC(=O)COc2ccccc2F)sc2c1CC(C)(C)NC2(C)C
Cc1cc(N2CCOCC2)n2cc(-c3ccccc3)nc2n1
O=C(NCCc1c[nH]c2ccccc12)OCCSS(=O)(=O)O
CCOC(=O)C1CCCN(C(=O)CCn2nnnc2CN2CCOCC2)C1 (centres undefined)
Cc1nc(N2CCOCC2)c2c(C)c(C(=O)Nc3ccc(C(F)(F)F)cc3)sc2n1
Cc1cc2cc(C#N)c(NCCNC(=S)NCCCN3CCOCC3)nc2cc1C
